# Experimental data published in PubChem BioAssay AID463173 (ICCB-Longwood Screening Facility, Harvard Medical School, 2010).
# Screen size: about 52,000 compounds; about 4,300 (8.3%) were called active. Cut-off read from the data, not from the text of the source: active = survival mostly below about 52% (no sharp cut-off); inactive = mostly above about 56%. The list comes from a sample in which actives are over-represented; it also holds similar structures and randomly drawn compounds.
# Test system: DeltatarO mutant
# Assay: growth inhibition of S. aureus wild type versus tarO mutant, primary screen, teichoic acid synthesis inhibitors, RN4220, OD600 (AID 463173)
# Conditions: OD600, 18 h, active compounds read low, screened at 18.75 µg/mL (by protocol)
row,Compound,survival
1,COc1cc(NC(=O)c2cc3nc(-c4ccc(C)cc4)cc(C(F)(F)F)n3n2)cc(OC)c1OC,41% (active)
2,CC(=O)Nc1ccc(NC(=O)c2cc(=O)c3ccccc3o2)cc1,59% (inactive)
3,N#Cc1nc(-c2ccc(COc3ccc(Cl)cc3)o2)oc1N1CCC(C(N)=O)CC1,34% (active)
4,O=C(Nc1ccc(F)cc1F)N1CCN(c2ccc(Cl)c(Cl)c2)CC1,48% (active)
5,Cc1ccc(NC(=O)/C(C#N)=C/c2cc(C)n(-c3ccc(Br)cc3)c2C)cc1C,65% (inactive)
6,Cc1ccc(C)c(CNC(=O)c2sc3ncnc(N(C)C4CCCCC4)c3c2C)c1,115% (inactive)
7,Cc1ccc(-c2ccc(CCC(=O)O)n2-c2ccc(C)c(Cl)c2)cc1,42% (inactive)
8,Cc1ccc(NC(=O)CN2C=NS(=O)(=O)c3ccccc32)c(C)c1,99% (inactive)
9,Cc1ccc2c(c1)c(=O)c1ccccc1n2CCCC(=O)Nc1ccc(F)cc1F,49% (active)
10,CCc1ccc(C(=O)c2cn(CC(=O)Nc3ccc4c(c3)OCCO4)c3ccc(F)cc3c2=O)cc1,78% (inactive)
11,COc1ccc(-c2cc3c(=O)n(CC(=O)Nc4cc(C)ccc4C)ccn3n2)cc1,88% (inactive)
12,CCS(=O)(=O)N1CCc2cc(C(=O)Nc3ccc(C)c(Cl)c3)ccc21,98% (inactive)
13,COCCN1C(=O)c2oc3ccc(C)cc3c(=O)c2C12C(=O)N(C)c1ccccc12 (centres undefined),45% (active)
14,COc1ccc(-c2cc3nc(N)cc(=O)n3[nH]2)cc1,148% (inactive)
15,COc1ccc(CNC(=O)CCS(=O)(=O)c2ccc3c(c2)oc(=O)n3C)cc1,75% (inactive)
16,CCOc1ccc(/C=C/c2nc(C#N)c(NC(C)CC)o2)cc1 (centres undefined),68% (inactive)
17,CCC(C(=O)Nc1ccc(C(=O)OC)cc1)n1c(=O)c(-c2ccccc2NC(C)=O)nc2ccccc21 (centres undefined),94% (inactive)
18,COc1ccc(-c2nc(SCC(=O)NC(C)CCc3ccccc3)n[nH]2)cc1 (centres undefined),17% (active)
19,Cc1cccc(C)c1OCCCn1c(CCNC(=O)C2CCCCC2)nc2ccccc21,1% (active)
20,CCOC(=O)c1cnc2c(C)c(Cl)ccc2c1Nc1ccc(C)cc1C,142% (inactive)

row,Compound,survival
1,Cc1cccc(NC(=O)c2ccc(-n3cnc4cccnc43)cc2)c1C,82% (inactive)
2,N#Cc1c2c(c(-c3ccccc3)[nH]c1=S)CCCC2,91% (inactive)
3,O=C(CSc1nnc(-c2cccc(F)c2)c(-c2cccc(F)c2)n1)NC1CCCCC1,73% (inactive)
4,Cc1c(Cl)ccc2sc(N3CCN(C(=O)c4ccco4)CC3)nc12,69% (inactive)
5,CCOc1ccc(NC(=O)c2cnc(Nc3ccccc3OC)c3ccccc23)cc1,50% (inactive)
6,Cc1c(Cl)cccc1NC(=O)Nc1nnc(N2CCCCCC2)s1,84% (inactive)
7,COc1ccc(-c2noc(CC(=O)N(C)c3cc(Cl)c(OC)cc3OC)n2)cc1,82% (inactive)
8,Fc1cccc(NCc2ccccc2-c2nnc(-c3ccccc3Cl)o2)c1,110% (inactive)
9,COc1ccc(F)cc1S(=O)(=O)NCCc1sc2nc(-c3ccc(F)cc3)nn2c1C,90% (inactive)
10,Cc1cc2oc(C(=O)N(Cc3ccc(N(C)C)cc3)Cc3ccco3)c(C)c2cc1Cl,84% (inactive)
11,O=C(NCCc1ccc(Cl)cc1)C(=O)NCC(c1ccc2c(c1)OCO2)N1CCOCC1 (centres undefined),117% (inactive)
12,O=C(CSc1ccc(-c2ccccn2)nn1)Nc1ccc(F)cc1F,38% (inactive)
13,Cc1nc2ccn(Cc3cccs3)c(=O)c2cc1C(=O)NCc1ccccc1,78% (inactive)
14,O=C(NCc1ccco1)C1C2C3CCC(C3)C12 (centres undefined),77% (inactive)
15,COC(=O)c1cc2sccc2n1Cc1nc(-c2ccc(Cl)cc2)oc1C,90% (inactive)
16,COc1ccc(CCNC(=O)CCc2c(C)nc3c(c(C)nn3-c3ccc(C)c(C)c3)c2C)cc1OC,57% (inactive)
17,Cc1ccc(-c2noc(CNC(C)C)n2)cc1,77% (inactive)
18,Cc1ccc(Cl)cc1N1CCN(CCCNc2ncnc3onc(-c4ccc(F)cc4)c23)CC1,80% (inactive)
19,Cc1cccc(NC(=O)CCCCCn2c(=O)[nH]c3ccsc3c2=O)c1,33% (active)
20,Cc1ccc(C(C)C)c(OCCCn2c(=O)oc3ccccc32)c1,-3% (active)

row,Compound,survival
1,CCCCN(CCCNC(=O)c1cc(Nc2ccc(OC)cc2OC)nc2ccccc12)Cc1ccccc1,99% (inactive)
2,COc1ccc(C(=O)Nc2ccc(NC(=O)c3ccco3)cc2)cc1OC,71% (inactive)
3,O=C(CSc1nnc(-c2ccc(Cl)cc2)o1)Nc1ccc(F)cc1,69% (inactive)
4,COc1cc(Cn2c(=O)sc3ccccc32)ccc1OCCC(C)C,-2% (active)
5,COc1ccc(Cl)cc1NC(=O)CSc1nnc(C)n2c1cc1occc12,50% (inactive)
6,Cc1c(Cl)cccc1NC(=O)Cn1c(CCC(=O)O)ccc1-c1cccs1,50% (inactive)
7,Cc1cccc(NC(=O)c2oc3ccccc3c2NC(=O)Cc2coc3ccc(C(C)C)cc23)c1,67% (inactive)
8,Cc1ccc(NC(=O)CSc2nnc3scc(-c4ccc(Cl)cc4)n23)cc1,49% (inactive)
9,COc1ccc(CC(NC(C)=O)C(=O)N2CCN(C(=O)Nc3ccc(C#N)cc3)CC2)cc1 (centres undefined),99% (inactive)
10,Cc1ccc(S(=O)(=O)N2CCN(S(=O)(=O)c3ccc(C)cc3)CC2)cc1,96% (inactive)
11,Cc1cccc(NC(=O)CSc2nc(=O)n(Cc3ccccn3)c3c2CCC3)c1C,85% (inactive)
12,COc1cccc(CNC(=O)c2c(C)oc3ncnc(N4CCOCC4)c23)c1,87% (inactive)
13,CCc1ccccc1NC(=O)N1CC(CC)Oc2ccc(Cl)cc21 (centres undefined),44% (inactive)
14,CCOC(=O)N1CCc2c(sc3c2c(=O)n(Cc2ccccc2)c(=O)n3CC(=O)Nc2ccc(C)cc2C)C1,71% (inactive)
15,COc1ccc(OC)c2sc(N(Cc3cccnc3)C(=O)c3ccc(C(C)=O)cc3)nc12,120% (inactive)
16,O=C(Cn1ncc2c3ccccc3n(Cc3ccccc3)c2c1=O)NCc1ccccc1,93% (inactive)
17,Cc1cc(C)nc(NC(N)=NC(C)c2ccccc2)n1 (centres undefined),20% (active)
18,COc1ccc(-c2csc3ncnc(Nc4ccc(OC)cc4OC)c23)cc1,64% (inactive)
19,Cc1ccc2c(=O)cc(C(=O)Nc3nnc(C)s3)oc2c1,76% (inactive)
